Test results: PubChem BioAssay (NCI)
Values joined by “and” are separate entries in the source; they are usually repeats but may differ in a detail not shown here. Equal values may be shown once. About 79,000 compounds went through this panel and 15% of them were active in at least one assay; those are over-represented in the sample as a whole. Unmarked numbers belong to inactive results. Active and inactive are the calls of the source. No stated cut-off is given here; in the data, active means growth inhibition above about 70%; inactive means the rest.

What was measured:
[1] = NCI Yeast Anticancer Drug Screen. Data for the rad50 strain (AID 155);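 further: 0% = growth of vehicle-only cultures of the same strain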; settings: S. cerevisiae rad50 strain growth inhibition; at 50.0 µM; active compounds read high
Method in brief: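 Cells are treated with compound, grown, and their growth is then scored against vehicle-only cultures of the same repair-deficient yeast strain.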

[2] = NCI Yeast Anticancer Drug Screen. Data for the mec2-1 strain (AID 157); settings: S. cerevisiae mec2-1 strain, at 50.0 µM, active compounds read high
Method in brief: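 Each compound was tested on mec2-1 yeast, a strain altered in DNA damage repair or cell cycle control. Growth inhibition is reported relative to vehicle.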

[3] = NCI Yeast Anticancer Drug Screen. Data for the sgs1 mgt1 strain (AID 161);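 further: 0% = growth of cultures given vehicle only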; settings: S. cerevisiae sgs1 mgt1 strain, at 50.0 µM, active compounds read high
Method in brief: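 Test agents were incubated with a DNA-repair-mutant yeast strain. Growth was then read and compared against vehicle-treated controls.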

[4] = NCI Yeast Anticancer Drug Screen. Data for the cln2 rad14 strain (AID 165);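 further: 0% = growth equal to vehicle treated cultures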; settings: S. cerevisiae cln2 rad14 strain, at 50.0 µM, active compounds read high
Method in brief: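 Test compounds were added to cln2 rad14 yeast cultures; inhibition of growth was then determined by comparison with vehicle treatment.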

[5] = NCI Yeast Anticancer Drug Screen. Data for the bub3 strain (AID 167); settings: S. cerevisiae bub3 mutant strain, at 50.0 µM, active compounds read high
Method in brief: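 Part of a panel of yeast mutants defective in DNA damage repair or cell cycle regulation. Each strain is grown with compound, and inhibition is calculated relative to solvent-treated cultures.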

[6] = NCI Yeast Anticancer Drug Screen. Data for the mlh1 rad18 strain (AID 175); settings: S. cerevisiae mlh1 rad18 strain growth inhibition; at 50.0 µM; active compounds read high
Method in brief: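 Inhibition values reflect reduced growth of mutant yeast versus vehicle-treated controls following compound exposure; the mutations affect DNA damage repair.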

Structure (SMILES) | growth inhibition [1] | growth inhibition [2] | growth inhibition [3] | growth inhibition [4] | growth inhibition [5] | growth inhibition [6]
COc1ccc(NC(=O)/C(=N/NC(N)=S)C2C(=O)NC(=S)NC2=O)c(OC)c1 | -17.4% | -4% | -4.55% | -21.9% | -8.9% | -25%
Nc1[nH]c(=S)[nH]c(=O)c1Cn1ccnc1 | -20.4% | 0.8% | -23.4% | -17.1% | -11.2% | -33.8%
O=C1/C(=C\c2ccccc2)N2CCC1CC2 | 4.2% | -18.1% | -1.65% | -70.6% | -18.1% | -20.6%
CC(NCCO)C(O)c1ccccc1 (stereo not given) | -23.9% | -42.5% | -2.25% | 8.5% | -21.2% | -16.6%
O=P(OCCCCl)(OCCCCl)C(Cl)(Cl)Cl | -0.45% | -5.65% | -5.2% | 6.85% | 13.7% | 2.15%
O=[P+](O)c1ccccc1 | -5% and -7.35% | -24.9% and -26.3% | -18.4% and 4.85% | 5.9% and 0.6% | -4.65% and -2% | -5.5% and 1.3%
Cc1c2n(c3ccccc13)CC1CON(C)C21 (stereo not given) | -14.4% | -11.5% | -8.95% | -1.3% | -31.4% | -19.9%
CC(=O)C1C=NCCN=CC(C(C)=O)C(C)=NCCCN=C1C.[Ni] (stereo not given) | 10.7% | 4.3% | 14.4% | -2.2% | 8.7% | 18.5%
Cc1ccc(N)c(N)c1 | 18.6% and 6.85% | -5% and -3.75% | 9.3% and -3.35% | 9.8% and 32.2% | 7.75% and -7.95% | 19% and 7.5%
S=C=NCc1ccccc1 | -1.55% | 2.65% | 20.4% | -12.9% | 0.85% | 1.9%
NC(=Nc1ccccc1)N/N=C/c1c[nH]c2ccccc12 | -15.2% | -14.9% | -20.2% | 3.45% | -7.15% | -50%
ClCCCCl | 13.2% | -15.8% | -3.85% | -7.4% | 4.9% | -27.6%
CCCCOP(=O)(OCCCC)OC(C)C(C)=O (stereo not given) | -0.15% | 2.75% | 5.6% | 0.45% | 5.15% | -2.05%
CC1(C(=O)O)C2[Se]c3cc[se]c3C2C1(C)C(=O)O (stereo not given) | -2.5% | 9.8% | -8.15% | -20.8% | 1% | -4.7%
NC(Cc1cc([N+](=O)[O-])ccc1CN(CCCl)CCCl)C(=O)O (stereo not given) | 41.5% | 29.8% | 42% | 19.5% | 40.1% | 39.6%
CN(C)c1ccc(-c2ccc(N(C)C)cc2)cc1 | -10.6% | 7.3% | 5.45% | 17.6% | 3.2% | -2.6%
COc1cc2c(cc1O)CC1CC(=O)CCN1C2 (stereo not given) | -3.4% | 4.5% | -12.1% | -6.85% | -10.8% | -0.75%
C=CCN1CCC23c4c5ccc(O)c4OC2C(=NN=C2CCC4(O)C6Cc7ccc(O)c8c7C4(CCN6CC=C)C2O8)CCC3(O)C1C5 (stereo not given) | 3.4% | 2.5% | 10% | 27.4% | 2.1% | 32.2%

Structure (SMILES) | growth inhibition [1] | growth inhibition [2] | growth inhibition [3] | growth inhibition [4] | growth inhibition [5] | growth inhibition [6]
CCCCC(CC)C(O)P(=O)(OCC)OCC (stereo not given) | -0.55% | 19% | -2.3% | -21.9% | 23.7% | 9.9%
O=[As]c1ccc(C(=O)O)cc1 (stereo not given) | 11.2% | -8.75% | 0.2% | 19.3% | -7.2% | 23.2%
CCNP(=S)(OCC)OCC | -9.2% | 3.15% | 5.05% | -3.9% | -2.7% | -4%
CC(=O)[CH-]C(C)=O.CC(=O)[CH-]C(C)=O.CC(=O)[CH-]C(C)=O.[Ga+3] | 28.6% | 13.9% | 15.3% | 42.6% | 31.1% | 18.6%
CCOC(=O)C(Cc1ccc(N(CCCl)CCCl)cc1)NC(=O)CNC(C)=O (stereo not given) | 2.4% | -7.85% | 14.7% | 1.45% | -10.4% | 10.3%
O=C(O)/C=C\c1c[nH]c2ccccc12 (tested in a mixture with another compound) | -3.3% | -7.35% | -13.4% | 0.95% | -10.8% | -12.2%
O=C(NCC(O)CO)c1cc([N+](=O)[O-])cc([N+](=O)[O-])c1N(CCCl)CCCl (stereo not given) | 31.8% | 19.8% | 28.7% | 2.05% | 13.9% | 12.6%
CCOP(O)(=S)OCC.[Yb] | 22.4% | -2.45% | -1.1% | -22.7% | -1.35% | -7.4%
C(=C/[PH+](c1ccccc1)c1ccccc1)/[PH+](c1ccccc1)c1ccccc1.[C-]#[O+].[C-]#[O+].[C-]#[O+].[C-]#[O+].[C-]#[O+].[Mo+2].[Mo+4].[c-]1[c-][c-][cH-][c-]1.[c-]1[c-][c-][cH-][c-]1 | 91.6% (active) | 93.5% (active) | 93.5% (active) | 92.2% (active) | 92.9% (active) | 91.2% (active)
CC(=O)NC(ON1C(=O)COc2ccccc21)C(Cl)(Cl)Cl (stereo not given) | 27.6% | -16.8% | -13.2% | 10.2% | 26.6% | 7.95%
COc1cc(C2c3cc4c(cc3OC(NNS(=O)(=O)c3ccc(C)cc3)C2C)OCO4)cc(OC)c1O (stereo not given) | -3.5% | -7.8% | -15.8% | 0.15% | -12.5% | 1.6%
COc1ccc2[nH]cc(CN(C)C)c2c1 | 21.4% | -7.6% | -10.2% | 5.3% | -6.35% | 18.6%
O=C(O)CC1NCc2cc3ccccc3nc21 (stereo not given) | 6.4% | -13.2% | -17.2% | 10% | -0.8% | 16.6%
CCCC(Br)C(=O)OCC (stereo not given) | 13.6% | 4.35% | -8.1% | 0.15% | 0.25% | 9.1%
CCC1(/C(C)=C/C(C)C)C(=O)NC(=O)NC1=O | 15.8% and 16.3% | 12.8% and 4.6% | 1% and 6.15% | 8.8% and -11.4% | 4.65% and 2.35% | 4.15% and 5.05%
Oc1cc(Br)c(O)c(Br)c1 | 10.3% | 42.8% | 29.9% | -11% | 36.4% | 41.8%
CN(C)c1ccc(N=Nc2c([O-])ccc3ccccc23)cc1.[C-]#[O+].[C-]#[O+].[Ir] | -7.05% | -14.2% | -30.2% | 34% | -10.2% | -4.7%
